According to the supplement of paper PMC11732987, “Enantioselective OTUD7B fragment discovery through chemoproteomics screening and high-throughput optimisation” (Communications Chemistry, 2025):

Assays:
Experiment in all cases: log2 ratio of Biotin-Ahx-Ub-VS probe labelling (fragment/DMSO); higher = less target engagement (more negative = stronger competition), active = hit call of the paper (q ≤ 0.05, log2 ratio ≤ -1)
Conditions in all cases: compound concentration: 200 uM; treatment time: 3 h
USP42 = biological target: T1, USP42 (UniProt Q9H9J4)
T1 sequence (whole entry): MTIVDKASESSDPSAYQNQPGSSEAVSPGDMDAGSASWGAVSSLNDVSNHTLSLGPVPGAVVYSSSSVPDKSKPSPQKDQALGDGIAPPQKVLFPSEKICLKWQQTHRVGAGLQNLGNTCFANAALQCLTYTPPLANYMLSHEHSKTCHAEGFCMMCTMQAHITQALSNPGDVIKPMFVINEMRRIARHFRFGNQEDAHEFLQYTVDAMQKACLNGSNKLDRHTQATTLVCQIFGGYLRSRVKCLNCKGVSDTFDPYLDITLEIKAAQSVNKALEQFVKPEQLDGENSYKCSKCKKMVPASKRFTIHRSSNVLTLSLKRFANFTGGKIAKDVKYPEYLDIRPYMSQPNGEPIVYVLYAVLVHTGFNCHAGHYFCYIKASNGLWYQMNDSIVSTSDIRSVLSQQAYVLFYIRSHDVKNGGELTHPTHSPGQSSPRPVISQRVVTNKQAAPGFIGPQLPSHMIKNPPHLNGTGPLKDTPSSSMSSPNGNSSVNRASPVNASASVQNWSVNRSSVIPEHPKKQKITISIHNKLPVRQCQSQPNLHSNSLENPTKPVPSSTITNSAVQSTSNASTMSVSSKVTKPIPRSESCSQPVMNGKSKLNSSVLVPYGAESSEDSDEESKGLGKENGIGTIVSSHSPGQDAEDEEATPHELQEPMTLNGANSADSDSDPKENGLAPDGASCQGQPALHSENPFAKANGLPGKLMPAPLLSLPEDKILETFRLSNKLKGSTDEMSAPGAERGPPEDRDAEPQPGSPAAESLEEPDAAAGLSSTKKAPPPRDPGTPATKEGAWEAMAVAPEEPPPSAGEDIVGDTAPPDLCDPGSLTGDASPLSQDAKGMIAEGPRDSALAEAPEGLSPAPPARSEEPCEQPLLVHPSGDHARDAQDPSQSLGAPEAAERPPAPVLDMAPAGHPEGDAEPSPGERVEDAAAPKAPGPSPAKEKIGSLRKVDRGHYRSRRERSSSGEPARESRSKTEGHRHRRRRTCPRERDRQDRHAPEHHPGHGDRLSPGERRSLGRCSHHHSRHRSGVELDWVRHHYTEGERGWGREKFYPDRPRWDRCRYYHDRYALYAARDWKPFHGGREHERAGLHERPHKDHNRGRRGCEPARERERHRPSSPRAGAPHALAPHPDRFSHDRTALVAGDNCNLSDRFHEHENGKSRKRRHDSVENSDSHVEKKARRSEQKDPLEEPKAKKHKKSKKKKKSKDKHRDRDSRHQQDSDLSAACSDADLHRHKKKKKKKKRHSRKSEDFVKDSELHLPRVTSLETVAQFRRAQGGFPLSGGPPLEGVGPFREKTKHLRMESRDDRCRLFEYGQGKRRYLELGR
How it was run: (§1)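 Labelled DUBs from HEK293T lysate were NeutrAvidin-enriched, digested with LysC and trypsin, and run by diaPASEF LC-MS/MS. Before that, each 495 µg sample in Tris/CHAPS/IGEPAL buffer with protease inhibitors was treated in triplicate with fragment at 200 µM or vehicle for 3 h, then with Biotin-Ahx-Ub-VS at 0.5 µM final for 1 h. Values are average log2 ratios of fragment over vehicle by unpaired t-test, based on global-median-normalised Spectronaut label-free quantities from proteins with ≥2 unique peptides.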

USP46 = USP46 (UniProt P62068)
Chain of USP46 (P62068 whole entry): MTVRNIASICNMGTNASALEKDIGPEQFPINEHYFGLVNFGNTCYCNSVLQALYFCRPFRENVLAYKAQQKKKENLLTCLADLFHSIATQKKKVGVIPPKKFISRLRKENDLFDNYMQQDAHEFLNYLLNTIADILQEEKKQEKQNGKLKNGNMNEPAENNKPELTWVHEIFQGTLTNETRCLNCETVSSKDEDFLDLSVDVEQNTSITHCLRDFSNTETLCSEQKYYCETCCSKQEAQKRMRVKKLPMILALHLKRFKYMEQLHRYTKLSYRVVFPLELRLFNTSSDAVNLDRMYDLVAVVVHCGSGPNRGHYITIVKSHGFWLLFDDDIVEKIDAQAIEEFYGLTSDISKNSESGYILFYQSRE
How it was run: as §1

USP47 = biological target: T2, USP47 (UniProt Q96K76)
T2 sequence (whole entry): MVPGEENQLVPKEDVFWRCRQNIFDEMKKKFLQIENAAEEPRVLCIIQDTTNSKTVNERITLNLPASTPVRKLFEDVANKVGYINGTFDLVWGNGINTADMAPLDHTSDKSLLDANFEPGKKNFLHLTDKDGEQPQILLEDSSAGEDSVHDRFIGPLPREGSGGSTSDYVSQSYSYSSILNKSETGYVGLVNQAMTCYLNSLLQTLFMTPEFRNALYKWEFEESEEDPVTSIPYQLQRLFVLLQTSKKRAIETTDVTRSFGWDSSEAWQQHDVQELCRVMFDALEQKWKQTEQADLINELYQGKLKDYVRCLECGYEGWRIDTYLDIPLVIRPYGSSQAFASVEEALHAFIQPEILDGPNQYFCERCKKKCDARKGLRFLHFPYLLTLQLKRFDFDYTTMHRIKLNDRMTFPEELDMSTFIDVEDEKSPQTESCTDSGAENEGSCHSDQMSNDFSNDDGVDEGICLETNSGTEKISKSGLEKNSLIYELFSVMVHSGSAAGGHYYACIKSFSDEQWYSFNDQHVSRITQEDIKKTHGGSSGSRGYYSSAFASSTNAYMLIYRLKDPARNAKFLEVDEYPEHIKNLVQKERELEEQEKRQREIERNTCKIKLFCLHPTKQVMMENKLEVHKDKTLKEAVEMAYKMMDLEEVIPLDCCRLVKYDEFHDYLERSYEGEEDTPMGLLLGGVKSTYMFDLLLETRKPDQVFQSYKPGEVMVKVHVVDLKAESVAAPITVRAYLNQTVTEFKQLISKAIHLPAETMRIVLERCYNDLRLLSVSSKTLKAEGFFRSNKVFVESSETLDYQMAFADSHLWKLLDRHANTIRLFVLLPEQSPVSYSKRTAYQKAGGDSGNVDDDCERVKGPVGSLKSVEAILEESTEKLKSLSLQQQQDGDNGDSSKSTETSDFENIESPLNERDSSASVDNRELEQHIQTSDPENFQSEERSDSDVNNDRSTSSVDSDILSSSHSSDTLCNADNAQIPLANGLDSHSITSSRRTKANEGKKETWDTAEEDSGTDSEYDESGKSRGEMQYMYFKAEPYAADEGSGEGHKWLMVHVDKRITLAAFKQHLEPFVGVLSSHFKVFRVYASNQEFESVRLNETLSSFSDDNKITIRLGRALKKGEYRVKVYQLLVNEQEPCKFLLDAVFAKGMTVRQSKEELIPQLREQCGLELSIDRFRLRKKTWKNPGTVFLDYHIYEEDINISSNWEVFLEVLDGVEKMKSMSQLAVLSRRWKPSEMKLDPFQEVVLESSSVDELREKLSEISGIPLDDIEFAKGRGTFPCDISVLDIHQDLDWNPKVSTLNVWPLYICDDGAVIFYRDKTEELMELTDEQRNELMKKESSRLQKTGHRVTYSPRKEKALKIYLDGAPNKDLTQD
How it was run: as §1

USP48 = biological target: T3, USP48 (UniProt Q86UV5)
T3 sequence (whole entry): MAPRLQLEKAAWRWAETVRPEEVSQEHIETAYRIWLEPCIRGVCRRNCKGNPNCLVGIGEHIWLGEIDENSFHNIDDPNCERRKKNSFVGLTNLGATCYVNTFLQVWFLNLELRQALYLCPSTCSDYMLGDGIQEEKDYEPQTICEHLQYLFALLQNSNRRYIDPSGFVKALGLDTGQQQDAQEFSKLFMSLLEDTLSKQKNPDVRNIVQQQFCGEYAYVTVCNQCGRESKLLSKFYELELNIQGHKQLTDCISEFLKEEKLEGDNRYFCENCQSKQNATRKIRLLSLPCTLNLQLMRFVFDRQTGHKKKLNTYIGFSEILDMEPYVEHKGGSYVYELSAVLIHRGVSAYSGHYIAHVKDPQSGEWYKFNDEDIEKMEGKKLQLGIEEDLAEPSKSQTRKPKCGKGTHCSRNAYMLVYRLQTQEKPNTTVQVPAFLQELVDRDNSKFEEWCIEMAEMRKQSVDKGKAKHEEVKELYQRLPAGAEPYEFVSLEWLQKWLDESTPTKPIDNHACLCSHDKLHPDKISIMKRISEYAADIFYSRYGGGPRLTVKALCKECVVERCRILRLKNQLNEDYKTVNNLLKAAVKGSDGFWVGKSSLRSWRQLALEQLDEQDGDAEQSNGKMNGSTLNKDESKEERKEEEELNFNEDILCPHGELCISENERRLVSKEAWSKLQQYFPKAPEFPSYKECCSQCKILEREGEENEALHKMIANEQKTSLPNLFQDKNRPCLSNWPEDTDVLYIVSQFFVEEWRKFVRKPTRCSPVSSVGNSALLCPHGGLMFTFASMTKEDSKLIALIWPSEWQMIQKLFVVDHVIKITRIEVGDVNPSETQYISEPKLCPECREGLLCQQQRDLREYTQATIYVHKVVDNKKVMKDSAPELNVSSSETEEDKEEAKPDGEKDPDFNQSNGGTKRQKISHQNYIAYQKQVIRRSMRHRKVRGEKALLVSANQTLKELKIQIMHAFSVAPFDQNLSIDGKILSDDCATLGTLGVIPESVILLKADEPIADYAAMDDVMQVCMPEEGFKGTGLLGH
How it was run: as §1

USP5 = biological target: T4, USP5 (UniProt P45974)
T4 sequence (whole entry): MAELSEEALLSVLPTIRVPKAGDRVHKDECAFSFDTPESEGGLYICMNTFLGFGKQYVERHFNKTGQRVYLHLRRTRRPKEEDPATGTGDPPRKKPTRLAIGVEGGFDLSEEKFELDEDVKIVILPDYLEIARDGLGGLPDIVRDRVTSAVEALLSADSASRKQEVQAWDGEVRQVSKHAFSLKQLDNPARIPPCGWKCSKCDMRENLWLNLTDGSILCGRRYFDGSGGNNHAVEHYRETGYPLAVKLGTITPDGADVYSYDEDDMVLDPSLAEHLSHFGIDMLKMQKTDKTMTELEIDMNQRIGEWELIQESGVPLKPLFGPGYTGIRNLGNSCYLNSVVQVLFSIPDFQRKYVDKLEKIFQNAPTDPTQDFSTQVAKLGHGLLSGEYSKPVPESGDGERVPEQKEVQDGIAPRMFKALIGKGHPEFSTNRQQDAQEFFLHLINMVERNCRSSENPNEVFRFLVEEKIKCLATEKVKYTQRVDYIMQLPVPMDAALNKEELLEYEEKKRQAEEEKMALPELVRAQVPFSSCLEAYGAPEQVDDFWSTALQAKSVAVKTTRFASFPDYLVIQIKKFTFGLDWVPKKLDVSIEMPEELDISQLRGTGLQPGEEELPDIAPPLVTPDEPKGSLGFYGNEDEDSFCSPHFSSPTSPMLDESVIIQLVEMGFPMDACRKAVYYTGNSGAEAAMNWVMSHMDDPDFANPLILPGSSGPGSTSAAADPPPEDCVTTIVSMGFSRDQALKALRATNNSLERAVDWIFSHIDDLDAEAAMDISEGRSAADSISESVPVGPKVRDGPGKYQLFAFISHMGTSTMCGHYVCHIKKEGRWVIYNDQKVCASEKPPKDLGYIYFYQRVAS
How it was run: as §1

USP54 = USP54 (UniProt Q70EL1)
How it was run: as §1

USP7 = USP7 (UniProt Q93009)
Chain of USP7 (Q93009 whole entry, looked up): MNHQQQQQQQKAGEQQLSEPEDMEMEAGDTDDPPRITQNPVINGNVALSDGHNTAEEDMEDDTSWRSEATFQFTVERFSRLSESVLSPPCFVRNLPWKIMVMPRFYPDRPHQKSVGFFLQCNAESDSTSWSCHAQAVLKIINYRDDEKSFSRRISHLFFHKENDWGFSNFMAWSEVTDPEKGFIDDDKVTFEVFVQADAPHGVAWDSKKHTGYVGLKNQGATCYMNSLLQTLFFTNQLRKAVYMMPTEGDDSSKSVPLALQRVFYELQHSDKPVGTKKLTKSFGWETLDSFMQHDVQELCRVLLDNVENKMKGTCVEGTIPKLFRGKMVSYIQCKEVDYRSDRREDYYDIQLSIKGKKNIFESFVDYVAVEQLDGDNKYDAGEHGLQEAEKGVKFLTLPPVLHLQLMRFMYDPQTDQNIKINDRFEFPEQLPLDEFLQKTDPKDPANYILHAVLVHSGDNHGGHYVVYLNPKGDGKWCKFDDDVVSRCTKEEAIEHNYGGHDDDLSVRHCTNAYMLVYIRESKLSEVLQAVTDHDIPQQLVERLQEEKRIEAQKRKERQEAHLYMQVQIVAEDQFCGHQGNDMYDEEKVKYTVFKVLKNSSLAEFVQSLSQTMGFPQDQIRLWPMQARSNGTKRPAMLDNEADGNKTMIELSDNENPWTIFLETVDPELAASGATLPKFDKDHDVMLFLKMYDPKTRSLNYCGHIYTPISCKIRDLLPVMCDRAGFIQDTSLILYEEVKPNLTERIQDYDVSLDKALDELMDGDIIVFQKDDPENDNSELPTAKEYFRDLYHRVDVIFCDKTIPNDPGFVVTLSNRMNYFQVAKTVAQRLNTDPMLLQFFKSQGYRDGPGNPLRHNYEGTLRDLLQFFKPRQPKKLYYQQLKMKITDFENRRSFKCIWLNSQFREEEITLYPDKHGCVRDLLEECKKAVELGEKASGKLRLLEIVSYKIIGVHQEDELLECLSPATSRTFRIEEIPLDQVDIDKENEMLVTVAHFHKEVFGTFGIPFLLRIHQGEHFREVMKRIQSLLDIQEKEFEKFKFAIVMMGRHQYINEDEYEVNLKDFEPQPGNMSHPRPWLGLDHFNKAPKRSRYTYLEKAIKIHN
How it was run: as §1

USP8 = biological target: T5, USP8 (UniProt P40818)
T5 sequence (whole entry): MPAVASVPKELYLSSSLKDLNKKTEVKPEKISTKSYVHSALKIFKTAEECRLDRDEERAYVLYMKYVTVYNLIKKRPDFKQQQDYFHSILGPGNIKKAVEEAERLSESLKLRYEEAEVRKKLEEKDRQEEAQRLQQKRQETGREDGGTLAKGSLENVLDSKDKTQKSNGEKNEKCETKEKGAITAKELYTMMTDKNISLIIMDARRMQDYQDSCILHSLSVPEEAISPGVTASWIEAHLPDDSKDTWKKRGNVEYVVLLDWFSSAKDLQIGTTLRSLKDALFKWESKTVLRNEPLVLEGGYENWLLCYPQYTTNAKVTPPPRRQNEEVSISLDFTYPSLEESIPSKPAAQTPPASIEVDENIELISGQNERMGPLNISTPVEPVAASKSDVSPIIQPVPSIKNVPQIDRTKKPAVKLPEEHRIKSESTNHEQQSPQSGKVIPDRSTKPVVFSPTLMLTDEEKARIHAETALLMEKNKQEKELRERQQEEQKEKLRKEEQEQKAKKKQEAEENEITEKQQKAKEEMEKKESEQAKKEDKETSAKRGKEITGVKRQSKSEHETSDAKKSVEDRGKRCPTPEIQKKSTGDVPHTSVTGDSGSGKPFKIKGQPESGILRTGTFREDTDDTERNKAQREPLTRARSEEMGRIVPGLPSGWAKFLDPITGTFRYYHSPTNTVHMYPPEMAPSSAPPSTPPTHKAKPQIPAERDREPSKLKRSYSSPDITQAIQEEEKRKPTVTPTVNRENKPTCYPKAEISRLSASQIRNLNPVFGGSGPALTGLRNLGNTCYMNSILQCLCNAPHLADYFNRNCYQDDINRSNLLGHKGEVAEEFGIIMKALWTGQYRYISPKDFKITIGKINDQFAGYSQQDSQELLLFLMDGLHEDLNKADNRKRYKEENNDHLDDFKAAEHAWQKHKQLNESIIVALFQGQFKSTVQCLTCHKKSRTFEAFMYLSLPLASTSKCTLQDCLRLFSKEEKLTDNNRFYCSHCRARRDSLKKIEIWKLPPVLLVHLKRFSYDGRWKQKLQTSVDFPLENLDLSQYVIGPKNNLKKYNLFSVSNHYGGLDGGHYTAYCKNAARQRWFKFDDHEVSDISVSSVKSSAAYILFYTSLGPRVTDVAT
How it was run: as §1

USP9X = USP9X (UniProt Q93008)
Chain of USP9X (Q93008 whole entry): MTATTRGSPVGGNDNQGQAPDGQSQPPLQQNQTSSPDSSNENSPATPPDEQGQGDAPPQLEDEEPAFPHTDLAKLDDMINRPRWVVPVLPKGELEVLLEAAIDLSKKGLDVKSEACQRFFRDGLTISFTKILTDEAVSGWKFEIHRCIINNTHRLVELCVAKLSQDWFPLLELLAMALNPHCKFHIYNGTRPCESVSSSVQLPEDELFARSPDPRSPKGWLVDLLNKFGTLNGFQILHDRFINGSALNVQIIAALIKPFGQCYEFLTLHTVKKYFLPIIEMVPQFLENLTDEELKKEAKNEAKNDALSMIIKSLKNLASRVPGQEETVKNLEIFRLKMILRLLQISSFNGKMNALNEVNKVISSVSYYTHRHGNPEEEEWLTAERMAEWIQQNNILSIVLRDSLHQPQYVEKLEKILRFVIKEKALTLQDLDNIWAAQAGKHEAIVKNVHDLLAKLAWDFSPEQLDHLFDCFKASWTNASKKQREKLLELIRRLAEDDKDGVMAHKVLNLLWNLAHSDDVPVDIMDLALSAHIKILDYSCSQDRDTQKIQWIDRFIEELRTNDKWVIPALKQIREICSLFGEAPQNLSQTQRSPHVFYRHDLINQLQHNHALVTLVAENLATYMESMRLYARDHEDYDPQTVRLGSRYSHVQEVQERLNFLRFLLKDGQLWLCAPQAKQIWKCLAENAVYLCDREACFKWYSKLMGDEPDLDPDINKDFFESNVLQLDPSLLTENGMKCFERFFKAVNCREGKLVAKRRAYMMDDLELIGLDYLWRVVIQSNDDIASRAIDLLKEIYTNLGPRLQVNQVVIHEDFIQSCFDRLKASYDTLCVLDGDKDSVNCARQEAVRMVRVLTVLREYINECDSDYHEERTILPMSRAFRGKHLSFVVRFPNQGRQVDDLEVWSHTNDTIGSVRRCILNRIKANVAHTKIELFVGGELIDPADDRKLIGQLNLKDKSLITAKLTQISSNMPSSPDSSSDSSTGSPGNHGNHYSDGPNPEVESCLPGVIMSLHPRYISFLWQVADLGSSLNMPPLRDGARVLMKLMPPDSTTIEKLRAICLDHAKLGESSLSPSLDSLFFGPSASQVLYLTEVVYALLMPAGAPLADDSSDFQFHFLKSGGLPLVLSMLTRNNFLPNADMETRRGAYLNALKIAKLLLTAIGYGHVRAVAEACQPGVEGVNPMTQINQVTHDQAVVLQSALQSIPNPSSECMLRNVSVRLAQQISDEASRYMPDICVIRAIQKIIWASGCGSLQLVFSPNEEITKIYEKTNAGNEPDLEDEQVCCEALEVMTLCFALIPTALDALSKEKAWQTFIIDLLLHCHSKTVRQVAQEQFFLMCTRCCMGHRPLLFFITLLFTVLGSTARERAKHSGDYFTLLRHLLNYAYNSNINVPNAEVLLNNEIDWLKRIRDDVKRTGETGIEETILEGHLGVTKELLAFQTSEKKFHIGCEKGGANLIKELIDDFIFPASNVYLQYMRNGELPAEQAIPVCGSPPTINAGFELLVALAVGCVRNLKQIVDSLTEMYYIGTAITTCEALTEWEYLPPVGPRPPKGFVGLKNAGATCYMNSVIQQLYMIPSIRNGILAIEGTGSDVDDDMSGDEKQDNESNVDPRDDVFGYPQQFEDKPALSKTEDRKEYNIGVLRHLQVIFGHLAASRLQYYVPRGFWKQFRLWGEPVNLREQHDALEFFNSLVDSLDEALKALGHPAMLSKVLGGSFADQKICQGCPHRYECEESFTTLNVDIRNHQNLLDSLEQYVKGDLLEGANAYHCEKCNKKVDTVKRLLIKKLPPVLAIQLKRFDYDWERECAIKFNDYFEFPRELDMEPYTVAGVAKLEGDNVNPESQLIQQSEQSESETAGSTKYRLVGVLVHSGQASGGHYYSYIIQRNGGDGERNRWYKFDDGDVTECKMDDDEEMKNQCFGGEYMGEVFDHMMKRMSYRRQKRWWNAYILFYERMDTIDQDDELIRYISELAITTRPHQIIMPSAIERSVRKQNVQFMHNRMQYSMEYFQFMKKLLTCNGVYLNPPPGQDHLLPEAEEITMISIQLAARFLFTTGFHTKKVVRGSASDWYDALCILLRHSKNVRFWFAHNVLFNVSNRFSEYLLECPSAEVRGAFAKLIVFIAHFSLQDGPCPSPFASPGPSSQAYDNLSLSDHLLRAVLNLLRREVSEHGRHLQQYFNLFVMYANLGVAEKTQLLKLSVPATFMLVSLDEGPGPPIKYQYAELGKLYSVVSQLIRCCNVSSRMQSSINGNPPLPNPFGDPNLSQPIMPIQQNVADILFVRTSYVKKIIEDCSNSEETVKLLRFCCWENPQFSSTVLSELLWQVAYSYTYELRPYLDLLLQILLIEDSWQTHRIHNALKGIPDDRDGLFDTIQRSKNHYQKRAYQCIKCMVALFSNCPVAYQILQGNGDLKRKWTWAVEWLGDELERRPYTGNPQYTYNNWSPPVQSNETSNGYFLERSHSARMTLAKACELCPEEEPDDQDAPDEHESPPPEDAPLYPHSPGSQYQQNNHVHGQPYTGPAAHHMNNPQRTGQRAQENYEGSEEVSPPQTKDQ
How it was run: as §1

UniProt O00487 = biological target: UniProt O00487
Chain of UniProt O00487 (O00487 whole entry): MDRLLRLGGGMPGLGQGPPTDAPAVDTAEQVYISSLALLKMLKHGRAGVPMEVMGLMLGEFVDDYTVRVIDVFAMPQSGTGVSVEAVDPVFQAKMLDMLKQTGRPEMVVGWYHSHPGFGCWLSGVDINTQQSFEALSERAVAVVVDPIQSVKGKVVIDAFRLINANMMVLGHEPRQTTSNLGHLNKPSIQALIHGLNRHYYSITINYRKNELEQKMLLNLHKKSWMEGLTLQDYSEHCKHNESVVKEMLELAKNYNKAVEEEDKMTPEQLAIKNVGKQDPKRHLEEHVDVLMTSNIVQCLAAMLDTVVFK
How it was run: as §1

Measured: log2 ratio of Biotin-Ahx-Ub-VS probe labelling

O=C(CCl)Nc1nnc(CC(F)(F)F)o1
inactive: USP42 -0.117 | USP46 0.083 | USP47 0.172 | USP48 -0.236 | USP5 0.0095 | USP54 0.782 | USP7 -0.136 | USP8 -0.263 | USP9X -0.134 | UniProt O00487 -0.296
